Experimental findings from PubChem BioAssay are described below.

Each structure is given as a SMILES string. Records with an inconclusive call do not appear. Activity calls are given as the source filed them.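 How the source made its calls, unless noted: active means viability at or below 27.92% in each of two runs, the all-compound median minus 4 SD; inconclusive means no clear call, values can overlap the other calls; inactive means the rest.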

The nature of test [1]: Her2 expression decrease, cell viability multiplex – SKBR3 breast tumor cells, AlphaScreen, ATP viability, primary screen (AID 461;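 active means Her2 level under about 52% in both replicate screens, with viability over 70% of control, limit read from the data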;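 on Her2 level: lower value means less Her2 protein in the cells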;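 on viability: percent of carrier control wells set as 100% viability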). The settings on record: SKBR3 Her2 protein level, 18-24 h, measured here: SKBR3 viability, ATP luminescence, at 10 µM. For orientation: Bead proximity is the source of the signal in Alpha formats.
Test [2] has as its target Receptor tyrosine-protein kinase erbB-2 (Homo sapiens) (UniProt P04626). The description is as above. The settings on record: 18-24 h, at 10 µM, stronger effect = lower value.
Test [3] in a line: reduced viability of SK-BR-3 breast cancer cells – cell-based, 24 h, human, pilot screen (AID 572;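 active means viability at or below 10% of carrier control in both of two separate runs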;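 further: compound exposure lasted between 18 and 24 h rather than exactly 24 h; 100% = carrier-treated control wells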). The settings on record: SK-BR-3 viability, CellTiter-Glo luminescence, at 10 µM, stronger effect = lower value. For orientation: In ATP-based viability assays light output follows the ATP content of the culture.
The nature of test [4]: HUVEC growth inhibition – cell-based, human, primary screen (AID 575;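 active means viability at or below 30% in both replicate assays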;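 further: 100% = median of untreated cell wells with 0.1% DMSO on each plate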). The settings on record: HUVEC proliferation, CellTiter-Glo luminescence, 72 h; at 10 µM; stronger effect = lower value.
The nature of test [5]: H69AR cell proliferation blockers – human, duplicate replicates, primary screen (AID 580;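 active means viability at or under a set limit in both replicates, limit being median viability minus 3 SD, cut at about 48% in these data, passing the limit was not always enough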;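 further: 100% = mean luminescence of untreated wells and 0% = no signal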). The settings on record: H69AR lung tumor cells viability, ATP luminescence, 72 h; at 10 µM; stronger effect = lower value.
A short description of test [6]: MRP1 drug-resistance reversers in H69AR cells – cell-based, doxorubicin co-treatment, pilot screen (AID 601;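 active means viability loss from added drug above about 55%, and viability with drug at most 40%, in both replicates, limit read from the data, passing the limit was not always enough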). The settings on record: CellTiter-Glo, 72 h, at 10 µM; for differential viability (reversal): stronger effect = higher value.
Test [7] in a line: yeast transport mutant growth inhibition pilot in 384-well plates, post-Golgi transport modulator project (AID 636; in the data active means inhibition above about 31%). The settings on record: absorbance 615 nm, about 18 h, stronger effect = higher value.
The nature of test [8]: growth suppression of yeast trafficking mutant, preliminary HTS, modulators of trafficking downstream of Golgi apparatus project, 1536-format plate, OD 615 nm (AID 637; in the data active means inhibition above about 30%). The settings on record: yeast transport mutant growth, absorbance 615 nm, 18 h; stronger effect = higher value.
Test [9] is described as follows: S. cerevisiae growth inhibition in permissive medium (OD615), pilot counter-assay for S. cerevisiae lifespan shortening project, permissive growth control (AID 705;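 active means growth inhibition above 25% in both replicates, a cutoff set 3 SD above the mean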). To be noted: OD615, 24 h, at 10 µM, stronger effect = higher value.
The nature of test [10]: S. cerevisiae growth inhibition in restrictive medium, OD615, pilot screen, restrictive growth control, yeast lifespan reduction project (AID 706;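 active means growth inhibition above a set limit, 3 SD over mean compound inhibition, in both replicates, cut at about 43% in these data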;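 further: modified DeaD lifespan yeast strain shifted to restrictive glucose medium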). To be noted: OD615, 48 h, at 10 µM, stronger effect = higher value.
The nature of test [11]: doxorubicin toxicity protection in MRP-1 cells – H69AR cells, CellTiter-Glo, duplicate, MRP-1 activator project, pilot screen (AID 807;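 active means viability increase at or above a cutoff of the median across tested compounds plus 3 SD, cut at about 8.5% in these data, passing the limit was not always enough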;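 further: compound pretreatment 18-22 h then 72 h combined with doxorubicin; 0% = doxorubicin alone and 100% = vehicle without doxorubicin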). The settings on record: H69AR viability with doxorubicin, CellTiter-Glo luminescence; at 10 µM; stronger effect = higher value.
Test [12] is described as follows: viability of HCT116 without oncogenic beta-catenin – human colon tumor cells, pilot screen (AID 823;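 active means cell viability at or below a set limit in both duplicate runs, the limit being the all-compound median minus 4 SD, cut at about 23% in these data, passing the limit was not always enough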;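 further: 0% = wells killed by 20 µM Hyamine and 100% = untreated DMSO cell wells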). To be noted: HCT116 beta-catenin knockout viability, CellTiter-Glo, 60 h; at 10 µM; stronger effect = lower value.
Test [13] in a line: viability of PTEN-null HCT116 cells – cell-based, HCT116 clonal line, CellTiter-Glo, pilot screen (AID 824).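 Further: 0% = 20 µM Hyamine control and 100% = vehicle cell control.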 The settings on record: HCT116 PTEN-deleted viability, 60 h, at 10 µM, stronger effect = lower value.
Test [14] in a line: RAM pathway blockade in budding yeast – dse1pr::URA3 reporter, 5-FOA selection, pilot screen (AID 869;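 active means inhibition over a set limit, the all-compound mean plus 3 SD, in both replicate runs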;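 further: 0% = DMSO wells with no growth and 100% = 10 µM 1-NA-PP1 with full growth; RAM network block rescues cells from 5-FOA so hits raise OD615 growth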). The settings on record: S. cerevisiae dse1pr::URA3 5-FOA growth, OD615, 2 d; at 10 µM; stronger effect = higher value; strain carries analog-sensitive mutant Cbk1 kinase.
A short description of test [15]: RAM signaling pathway blockade in yeast – S. cerevisiae, Pdr1DBD-CYC8 efflux-inhibited sensitized strain, primary screen (AID 1298;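 active means RAM network inhibition above 8.4% in each of two replicates, 3 SD over the compound average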;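 further: 0% = DMSO untreated cells without growth and 100% = 10 µM 1-NA-PP1 full growth; higher means more yeast growth rescued from 5-FOA killing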). To be noted: S. cerevisiae cbk1-as DSE1-URA3 strain, 5-FOA growth OD615, 2 d; at 50 µM; stronger effect = higher value.
Setting [16] is: H69AR cells + 2 uM doxorubicin, measured here: viability with 2 uM doxorubicin, stronger effect = lower value.
[17] abbreviates: H69AR cells, compound alone cytotoxicity.

Usually viability stands for a read-out of living cells in per cent, often relative to untreated cells. By inhibition is commonly meant the drop in the measured response relative to a control, in per cent.

Sequence of Receptor tyrosine-protein kinase erbB-2 (Homo sapiens) (P04626 whole entry, looked up): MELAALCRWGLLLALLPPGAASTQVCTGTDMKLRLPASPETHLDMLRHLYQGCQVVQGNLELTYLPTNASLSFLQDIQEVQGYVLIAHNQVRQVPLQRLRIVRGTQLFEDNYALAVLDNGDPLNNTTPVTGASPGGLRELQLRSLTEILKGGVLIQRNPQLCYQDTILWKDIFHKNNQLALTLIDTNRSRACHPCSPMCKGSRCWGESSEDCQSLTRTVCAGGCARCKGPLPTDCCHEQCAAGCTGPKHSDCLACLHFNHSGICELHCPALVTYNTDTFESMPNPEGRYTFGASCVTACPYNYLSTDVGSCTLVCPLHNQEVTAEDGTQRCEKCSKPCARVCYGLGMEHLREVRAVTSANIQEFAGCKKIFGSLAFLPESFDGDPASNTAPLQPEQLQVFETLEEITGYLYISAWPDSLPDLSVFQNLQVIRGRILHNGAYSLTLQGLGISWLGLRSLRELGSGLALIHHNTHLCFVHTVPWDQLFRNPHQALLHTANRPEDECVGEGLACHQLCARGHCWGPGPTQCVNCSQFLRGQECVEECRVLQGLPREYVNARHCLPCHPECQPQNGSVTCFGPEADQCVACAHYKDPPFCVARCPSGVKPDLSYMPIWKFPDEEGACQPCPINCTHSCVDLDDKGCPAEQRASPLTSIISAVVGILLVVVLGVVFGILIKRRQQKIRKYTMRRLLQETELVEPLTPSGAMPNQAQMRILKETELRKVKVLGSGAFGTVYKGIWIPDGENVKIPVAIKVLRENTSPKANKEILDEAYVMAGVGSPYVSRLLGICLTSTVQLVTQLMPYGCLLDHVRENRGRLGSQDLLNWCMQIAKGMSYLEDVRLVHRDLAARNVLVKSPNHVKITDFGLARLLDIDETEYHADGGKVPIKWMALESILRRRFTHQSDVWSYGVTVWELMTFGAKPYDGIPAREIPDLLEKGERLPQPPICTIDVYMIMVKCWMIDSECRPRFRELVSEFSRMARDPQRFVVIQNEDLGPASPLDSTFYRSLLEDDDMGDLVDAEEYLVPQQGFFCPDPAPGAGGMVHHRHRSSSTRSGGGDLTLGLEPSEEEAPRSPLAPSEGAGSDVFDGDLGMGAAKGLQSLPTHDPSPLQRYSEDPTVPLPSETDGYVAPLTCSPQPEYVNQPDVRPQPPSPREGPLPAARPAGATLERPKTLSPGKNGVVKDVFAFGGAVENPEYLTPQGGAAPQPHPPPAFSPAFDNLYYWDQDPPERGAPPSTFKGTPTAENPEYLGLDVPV

As for `COCCNC(=O)CN(C)S(=O)(=O)c1ccc(Br)cc1`, the viability is 113% in test [1]; 113% (inactive) in [3]; 97.5% (inactive) in test [4]; 104% (inactive) in test [5]; 98.2% in [6] (setting [16]); 104% in test [6] (setting [17]). Further, the viability is 98.7% (inactive) in test [12] and 98.4% (inactive) in test [13]. The Her2 level in [2] was 98% (inactive). The differential viability (reversal) in test [6] (H69AR cells + 2 uM doxorubicin) is 5.54% (inactive). Also, the inhibition in [7] is -6.27% (inactive); in test [8], -3.23% (inactive); in test [14], 0.87% (inactive). Also, the figures for the growth inhibition in [9] and in [10] were -11.6% (inactive) and -5.76% (inactive), respectively. Moreover, in test [11], the viability increase was -2.09% (inactive). The RAM network inhibition in test [15] is 3.01% (inactive).

As to `Cn1cc(Cl)c(C(=O)NC2CCCC2)n1`, the viability is 83.5% in [1]; 83.5% (inactive) in [3]; 108% (inactive) in test [4]; 105% (inactive) in [5]; 91.3% in test [6] (setting [16]); 105% in test [6] (setting [17]). In addition, the viability in test [12] was 104% (inactive); in test [13], 103% (inactive). In addition, in [2], the Her2 level is 118% (inactive). The differential viability (reversal) in test [6] (H69AR cells + 2 uM doxorubicin) is 14.1% (inactive). Also, the inhibition was -5.07% (inactive) in test [7], 5.5% (inactive) in test [8] and 1.5% (inactive) in test [14]. The growth inhibition is -12.3% (inactive) in [9] and -8.69% (inactive) in [10]. Moreover, the viability increase in [11] is -0.89% (inactive). Moreover, the RAM network inhibition in test [15] is 2.86% (inactive).

Regarding `CCOC(=O)c1ccc(NCc2nc3ccccc3[nH]2)cc1`, the viability in [1] was 88.5%; in [3] it was 88.5% (inactive); in [4], 86% (inactive); in [5] it was 105% (inactive); in test [6] (setting [16]), 89.7%; in test [6] (setting [17]), 105%. The viability is 86.8% (inactive) in test [12] and 76.8% (inactive) in test [13]. Moreover, in [2], the Her2 level was 97% (inactive). In addition, the differential viability (reversal) in test [6] (H69AR cells + 2 uM doxorubicin) was 15.1% (inactive). Besides, the figures for the inhibition in [7], in [8] and in test [14] were 0.93% (inactive), -2.62% (inactive) and 1.83% (inactive), respectively. The growth inhibition was -1.66% (inactive) in test [9] and -8.54% (inactive) in test [10]. Besides, the viability increase in [11] is -5.9% (inactive). Besides, the RAM network inhibition in test [15] is 2.11% (inactive).

Turning to `O=C(CCn1c(=O)oc2ccccc21)NCc1ccco1`, the viability in test [1] is 106%; in test [3], 106% (inactive); in [4] it was 89.9% (inactive); in test [5], 91% (inactive); in test [6] (setting [16]) it was 81%; in test [6] (setting [17]), 91%. In addition, the values for the viability in test [12] and in test [13] were 102% (inactive) and 99.4% (inactive), respectively. For the same compound, the Her2 level in [2] was 115% (inactive). Also, in test [6] (H69AR cells + 2 uM doxorubicin), the differential viability (reversal) was 10% (inactive). Further, the figures for the inhibition in test [7], in test [8] and in test [14] were -3.47% (inactive), -5.17% (inactive) and 2.08% (inactive), respectively. For the same compound, the growth inhibition in test [9] was -2.37% (inactive); in [10], -2.52% (inactive). The viability increase in [11] is -1.66% (inactive). Besides, the RAM network inhibition in test [15] is 2.93% (inactive).

Take `CC1CCc2nn(CC(=O)NCCCN3CCOCC3)cc2C1` (stereo not given): the viability in test [1] was 99.5%; in test [3], 99.5% (inactive); in test [4], 85.6% (inactive); in test [5] it was 90.5% (inactive); in test [6] (setting [16]), 88.1%; in [6] (setting [17]), 90.5%. For the same compound, the viability in [12] was 104% (inactive); in [13], 95% (inactive). Moreover, the Her2 level in [2] is 102% (inactive). The differential viability (reversal) in test [6] (H69AR cells + 2 uM doxorubicin) was 2.46% (inactive). Also, the values for the inhibition in [7], in test [8] and in test [14] were -3.97% (inactive), -0.83% (inactive) and 3.4% (inactive), respectively. Moreover, the results for the growth inhibition in test [9] and in test [10] were 7.55% (inactive) and 6.69% (inactive), respectively. Moreover, the viability increase in [11] was -1.14% (inactive). Moreover, the RAM network inhibition in test [15] is 1.33% (inactive).
